Bioassay records deposited in PubChem by National Center for Advancing Translational Sciences (NCATS).
DT40 TDP1 CPT: DT40-hTDP1 cell growth loss with CPT; chicken DT40 Tdp1-/-;hTDP1 cells + 20 nM CPT, ATP luminescence, 48 h; Potency, µM (titrated, usually from 46.2 µM), for inactives: at the highest dose activity change, negative = growth inhibition, most hits filed as inhibitors; 420,000 compounds, 12% hits; AID 686979; also: potency is read from the fitted curve at half-maximal effect; % is scaled to controls: 0 for no effect and ±100 for the full control effect; nearly all actives have a fitted effect of over 55% in size
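Chicken DT40 Tdp1-/- cells complemented with human TDP1, 400 cells/well, exposed to compounds plus 20 nM camptothecin for at least 48 h at 37 C; viability read as ATP content by CellTiter-Glo luminescence.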
TGFb SMAD3 inh: inhibitors of TGF-b signaling. 410,000 compounds, 1.2% hits. HepG2 CAGA-GFP TGF-b/SMAD3 reporter, GFP fluorescence, 18 h; TGF-beta stimulated, 500 pg/mL final. Potency, µM (top dose mostly 46.1 µM), without a hit: at the top dose activity, negative = inhibition, usual class: inhibitors; also: potency is read from the fitted curve at half-maximal effect; % is scaled to controls: 0 for no effect and ±100 for the full control effect; nearly all actives have a fitted effect of over 65% in size
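HEPG2 CAGA-GFP, 1000 cells/well; 2 h settle, 37 C; cpd via pin tool; TGF-b 500 pg/mL final; 18 h, 37 C; GFP imaging ex488/em500-530; %Activity normalised to -TGF-b and +DMSO controls; CRC fit, curve class.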
TDP1 block: blocks human tyrosyl-DNA phosphodiesterase 1; Q9NUW8; recombinant TDP1, AlphaScreen DNA substrate cleavage; Potency, µM (series often up to 130 µM), for the others: top-dose activity change, negative = inhibition, actives largely listed as inhibitors; 350,000 compounds, 0.28% hits; AID 485290; also: potency is read from the fitted curve at half-maximal effect; % is scaled to controls: 0 for no effect and ±100 for the full control effect; nearly all actives have a fitted effect of over 40% in size
Target sequence (Q9NUW8 whole entry, looked up): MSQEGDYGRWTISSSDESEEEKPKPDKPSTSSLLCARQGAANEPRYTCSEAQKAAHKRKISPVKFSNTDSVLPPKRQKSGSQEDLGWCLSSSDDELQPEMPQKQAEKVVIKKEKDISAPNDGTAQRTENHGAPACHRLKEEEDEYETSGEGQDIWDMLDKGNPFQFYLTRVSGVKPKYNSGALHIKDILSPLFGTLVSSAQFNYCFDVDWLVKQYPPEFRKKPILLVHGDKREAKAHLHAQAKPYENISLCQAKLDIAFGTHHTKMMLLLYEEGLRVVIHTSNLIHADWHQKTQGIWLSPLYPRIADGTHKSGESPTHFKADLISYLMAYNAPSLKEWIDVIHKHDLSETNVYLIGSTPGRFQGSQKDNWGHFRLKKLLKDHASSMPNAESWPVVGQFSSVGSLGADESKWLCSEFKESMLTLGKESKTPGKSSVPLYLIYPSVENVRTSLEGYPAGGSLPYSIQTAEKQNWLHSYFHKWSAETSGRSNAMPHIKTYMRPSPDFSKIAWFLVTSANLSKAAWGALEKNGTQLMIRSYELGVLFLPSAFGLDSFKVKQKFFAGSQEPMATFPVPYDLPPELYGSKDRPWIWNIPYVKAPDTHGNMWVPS
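Recombinant E. coli-expressed Tdp1 (1 nM) preincubated with compound 15 min at RT, then 5'-biotin/3'-phosphotyrosine-FITC DNA substrate (15 nM) added for 5 min. AlphaScreen beads (10 ug/ml) added, 10 min RT; tyrosine-FITC cleavage read as signal loss.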
TDP1 cell noCPT: qHTS for Inhibitors of human tyrosyl-DNA phosphodiesterase 1 (TDP1): qHTS in cells in absence of CPT | DT40 Tdp1-/- hTDP1 cells, no CPT, ATP luminescence, 48 h | Potency, µM (top dose mostly 46.2 µM), inactives show at the top dose activity change, negative = growth inhibition, usual class: inhibitors | AID 686978, 2013 | 420,000 compounds, 15% hits; also: potency is read from the fitted curve at half-maximal effect; % is scaled to controls: 0 for no effect and ±100 for the full control effect; nearly all actives have a fitted effect of over 55% in size
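Chicken DT40 Tdp1-/- cells complemented with human TDP1, screened without camptothecin (DMSO vehicle only), 400 cells/well. Compounds pin-transferred, cells incubated at 37 °C for at least 48 hr. Growth read as ATP-dependent luminescence (CellTiter-Glo, 30 min at RT).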
IL-1B inflam inh: inhibitors of inflammasome signaling (IL-1 beta secretion); THP-1 LPS/ATP IL-1B secretion, AlphaLISA, 16 h; stronger effect = lower value; activity change, % at 57.5 µM; 360,000 compounds, 4.7% hits; in the data active = activity change below about -50%; inconclusive = mostly about -30% to -49%; also: % is scaled to controls: 0 for no effect and ±100 for the full control effect
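Secreted IL-1B measured by AlphaLISA bead assay after 16 h compound exposure of THP-1 cells; compounds (final up to 57.5 uM) added 1 h before LPS (250 ng/mL) and ATP (1.25 mM) stimulation; lower signal means less secretion.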
HepG2 tox: counter-screen for TGF-b inhibitors: cytotoxicity in HepG2 cells | HepG2 CAGA-GFP viability, ATP luminescence, 18 h | Potency, µM (titrated, usually from 46.1 µM), for the others: at the highest dose activity change, negative = cytotoxicity, most hits filed as cytotoxic | 410,000 compounds, 0.76% hits | AID 588856; also: potency is read from the fitted curve at half-maximal effect
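CellTiter-Glo luminescence gave cytotoxicity after 18 hours at 37 degrees C. The cells were HepG2 CAGA-GFP in 1% FBS DMEM, stimulated with 500 pg/mL TGF-beta after compound addition. %Activity was normalised to no-cell wells (complete cell-killing) and DMSO (no toxicity), and curves were fitted and classified.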
Starred values were filed as active, the others as inactive; u = inconclusive; x = no result shown; [ ] = remark or other dose. An excerpt weighted towards active compounds, which were near 18% of everything screened. Unless noted, calls follow the shape of the dose curve; as a rule, active = well fitted curve in the direction sought with a large enough effect; inconclusive = small, poorly fitted or top-dose-only effect, or another doubt; inactive = no such curve, though single readings can be large; an effect the other way counts as inactive or inconclusive.

SMILES | DT40 TDP1 CPT | TGFb SMAD3 inh | TDP1 block | TDP1 cell noCPT | IL-1B inflam inh | HepG2 tox
Cc1ccc(SCc2cc(=O)n3ccsc3n2)c(C)c1 | x | x | -1% | x | x | x
Cc1ccc(S(=O)(=O)c2cn(C)c3cc(N4CCN(C)CC4)c(F)cc3c2=O)cc1 | u | 0% | 7% | u | -97* | 2%
CN(c1ccccc1)S(=O)(=O)c1ccc(NC(=S)NC(=O)c2ccccc2)cc1 | u | 26% | 2% | 26µM* | 11 | 8%
COc1cc(=O)n2c(c1C(=O)N(C)Cc1cscn1)CCN(C(=O)c1ccc(C)c(C)c1)CC2 | 7% | x | x | -3% | x | x
CCCCCCN(C(=O)CCl)c1ccccc1 | 16µM* | 22µM* | 6% | 10µM* | -67* | -115%
Cc1ccc(C(=O)CSC2=C(C#N)C(c3ccco3)C3=C(CC(C)(C)CC3=O)N2)cc1 (configuration not stated) | 13µM* | -25% | 4% | 10µM* | -85* | -13%
Nn1cnc2c(c1=O)C1(CCCCC1)Cc1ccccc1-2 | 9.2µM* | 8.9µM* | 11% | 8.2µM* | 0 | 11µM*
C[C@@H](CCc1ccccc1)NC[C@H](O)c1ccc(O)c(C(N)=O)c1 | x | x | 3% | x | x | x
COC(=O)Cc1cc(=O)n2[nH]c(C)c(-c3ccccc3)c2n1 | 3% | 5% | 11% | -6% | -1 | 3%
COc1ccc(C(=O)c2cc3cccc(OC)c3o2)cc1 | -22% | 0% | 0% | 7% | -6 | -5%
Cn1cc(Cl)c(C(=O)Nc2nccs2)n1 | 15% | 12% | x | -1% | -6 | -13%
Cc1ccc(C)c(CN2C(=O)c3ccccc3S(=O)c3ccc(C(=O)N4CCN(c5ccccn5)CC4)cc32)c1 (configuration not stated) | u | 15% | 2% | 16µM* | -24 | -28%
O=C(c1cnc(Cl)c(Cl)c1)N1CCN(S(=O)(=O)c2ccc3ccccc3c2)CC1 | u | -20% | 4% | 16µM* | -102* | -2%
CCCCN(CCCNC(=S)NCCCc1cnc[nH]1)c1ccc(Br)cn1 | x | u | x | x | x | -41%
CCC1=Nc2cc(C(=O)NC(C)c3ccccc3)ccc2Sc2ccc(Cl)cc21 (configuration not stated) | 16µM* | -19% | 8% | u | x | -39%
COC(=O)c1ccccc1NC(=O)CN1CCN(C23CC4CC(CC(C4)C2)C3)CC1 | 29µM* | 11% | 0% | u | 7 | 4%
COC(=O)C1=C(C(=O)OC)[C@]2([C@@H]3CCCCN[C@@H](Cc4ccccc4)C(=O)N3Cc3ccccc3)C=C[C@H]1O2 | 15µM* | 6% | x | 13µM* | 0 | -19%
Cc1ccc(C(=O)N2CC(=O)Nc3ccc(F)cc3C2c2ccccc2)cc1[N+](=O)[O-] (configuration not stated) | 18µM* | 0% | 0% | 21µM* | 0 | -22%
Cn1c(Oc2ccc(Cl)cc2)nc2c1c(=O)n(Cc1ccc(F)cc1)c(=O)n2C | -2% | -4% | x | -26% | x | 3%
COc1ccc(CCNC(=O)c2ccccc2N(C)S(=O)(=O)c2ccccc2)cc1 | -11% | u | 3% | -20% | 0 | -52%
CCCn1c2ccccc2c2cnn(CC(=O)NCCN(CC)CC)c(=O)c21 | -20% | u | 6% | u | -91* | -41%
COc1ccc(-c2cn(Cc3ccc4c(c3)C(=O)c3ccccc3C4=O)nn2)cc1 | u | -10% | x | u | -7 | -6%
CCOc1ccc(NC(=O)Cc2c[nH]c3ccccc23)cc1 | -3% | -8% | 3% | -15% | x | -22%
CC1(C(=O)NS(=O)(=O)c2ccccc2Cl)CCN1C(=O)C1(c2ccc(Cl)cc2)CCC1 (configuration not stated) | -1% | 3% | x | -14% | 39 | -2%
CN1CCc2sc(NC(=O)Cc3ccccc3)c(C(=O)Nc3ccc(Cl)cc3)c2C1 | x | x | -6% | x | x | x
SMILES | DT40 TDP1 CPT | TGFb SMAD3 inh | TDP1 block | TDP1 cell noCPT | IL-1B inflam inh | HepG2 tox
COc1cccc(C(=O)c2sc(NC(C)C)nc2N)c1 | u | u | 2%[56.1 µM] | u | -107* | 39%
CC(C)(C)OC(=O)Nc1ncnc2c1ncn2C1OC(CO)C2OC(C)(C)OC21 (configuration not stated) | 12% | 4% | 2% | -18% | 1 | 29%
COCCCN1C(=O)c2ccc(C(=O)OCC(=O)N3CCN(c4ccccc4)CC3)cc2C1=O | 3% | -8% | x | -10% | 24 | -13%
Cc1ccc(N2CCN(C(=O)c3ccccc3NC(=O)C3CC=CCC3C(=O)O)CC2)cc1 (configuration not stated) | -15% | u | -5% | -14% | 43 | 2%
COc1cccc(N2CCN(CC(=O)c3c[nH]c4ccc(OC)cc34)CC2C)c1 (configuration not stated) | 21µM* | -19% | 7% | 21µM* | -2 | -28%
CN(CC(=O)Nc1ccc(Cl)c(C(F)(F)F)c1)C(=O)C1CCC1 | u | -3% | x | u | -6 | -3%
CNC[C@@H]1Oc2ccc(NS(=O)(=O)c3ccc(Cl)cc3)cc2C(=O)N([C@H](C)CO)C[C@@H]1C | -19% | u | 3% | -15% | -16 | 0%
O=C1c2ccccc2CC[C@H]1CNCCc1ccc(O)cc1 | 13µM* | x | 7% | 13µM* | x | x
Cc1ccc(N2C(=O)NC(NS(=O)(=O)c3ccccc3)(C(F)(F)F)C2=O)cc1C (configuration not stated) | 8% | -23% | 3% | 5% | 14 | 10%
CCOc1ccc(CCNC(=O)COC(=O)c2nccnc2N)cc1OCC | -3% | 5% | x | 2% | 9 | -3%
O=C(CCc1c[nH]c2ccccc12)N1CCN(c2ccc(O)cc2)CC1 | 5.2µM* | -9% | 6% | 7.3µM* | 31 | 7%
CC(=O)c1cccc(NC(=O)c2cccc3c(-c4cccnc4)coc23)c1 | 12µM* | 6% | x | 9.2µM* | 0 | -41%
O=C1c2ccccc2C(c2nc3ccccc3[nH]2)N1c1ccccn1 (configuration not stated) | 7% | -2% | x | 11% | -3 | 1%
COc1cc(-c2nc3cnccn3c2Nc2c(C)cccc2C)ccc1O | u | -9% | -1% | u | 23 | -13%
O=C(CNC(=O)c1cccs1)c1ccc(Cl)cc1 | 3% | 3% | x | -16% | -10 | -15%
